Screening results (PubChem)
Compounds with a hit are over-represented: about 12% of the library has one in this group of screens.
PostGolgi ctrl = yeast control strain growth, post-Golgi counter-screen; AID 738; efflux-deficient yeast background strain, growth absorbance A615, 16 h; hit rate 5% among 98,000; inhibition, % at 10 µM
D1 allo mod = allosteric modulators of human D1 dopamine receptor; B-score at 10 µM; HEK293 D1, CRE-luciferase, dopamine EC30 potentiation; actives deviate in either direction; hit rate 5.9% among 58,000;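 active means luminescence count or its row- and column-corrected plate score outside the 99.7% band of the plate's sample wells, on either side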
Target sequence (P21728 whole entry, looked up): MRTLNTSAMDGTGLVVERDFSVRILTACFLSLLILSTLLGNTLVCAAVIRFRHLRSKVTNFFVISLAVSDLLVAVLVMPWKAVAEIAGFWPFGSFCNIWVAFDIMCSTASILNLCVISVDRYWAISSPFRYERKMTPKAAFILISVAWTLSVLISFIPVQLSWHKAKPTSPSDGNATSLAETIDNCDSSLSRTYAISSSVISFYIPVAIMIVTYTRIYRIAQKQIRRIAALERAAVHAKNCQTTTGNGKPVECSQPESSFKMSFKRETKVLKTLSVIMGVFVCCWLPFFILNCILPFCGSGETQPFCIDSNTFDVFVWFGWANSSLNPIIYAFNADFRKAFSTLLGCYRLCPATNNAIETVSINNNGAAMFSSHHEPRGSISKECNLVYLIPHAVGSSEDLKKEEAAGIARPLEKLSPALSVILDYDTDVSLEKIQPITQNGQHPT
PostGolgi yeast = growth inhibition of a yeast mutant, post-Golgi transport screen. post-Golgi transport phenotypic cell assay. inhibition, % at 10 µM. hit rate 0.9% among 98,000;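 further: yeast cells grown in 1536-well plates; yeast grown about 18 h at 30C before absorbance read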
DAT uptake mod = human DAT dopamine uptake with cocaine, either direction; LLC-PK1 hDAT cells, [14C]-dopamine uptake with cocaine IC80; actives deviate in either direction; hit rate 1.3% among 110,000; Q01959; B-score at 10 µM;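 active means Z score or B-score, a plate-position-corrected score, falls beyond the plate's 99.7% confidence bounds, in either direction; inactive means both scores lie inside the 99.7% bounds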;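 further: scored against the spread of the other compound wells on the same plate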
Cav3 T inh = human Cav3.2 channel inhibition, primary screen | O95180 | Cav3.2-expressing cells, Fluo-4 calcium fluorescence FDSS; stronger effect = lower value | B-score at 10 µM | hit rate 4% among 100,000 | AID 449739;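 active means single-dose well whose peak fluorescence ratio is a statistical outlier from its plate by either plate-standardised score or position-corrected B-score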
PLAP act = activates human placental alkaline phosphatase. activation fold at 20 µM. AID 696. purified PLAP enzyme, luminescent substrate read-out; stronger effect = higher value. hit rate 1.2% among 96,000. P05187; in the data active means activation fold above about 2
An asterisk follows results filed as active; / = no result shown. Unless noted, no stated cut-off is given here; in the data, active means inhibition above about 30%; inactive means the rest.

SMILES | PostGolgi ctrl | D1 allo mod | PostGolgi yeast | DAT uptake mod | Cav3 T inh | PLAP act
CCc1nnc(NC(=O)CSc2ncc(-c3ccccc3)[nH]2)s1 | 9 | / | -8 | 0.19 | -0.38 | 1.9
CC(C)Cc1nc(C(N)=O)c2[nH]c(=O)n(-c3ccc(F)cc3)c2n1 | 2 | 0.37 | 0 | / | / | 1.2
Cc1ccc(-c2nnc(CSc3nnc(COc4ccccc4)n3-c3ccccc3)o2)cc1 | 16 | 0.47 | -1 | 0.86 | -7* | 1.5
Cn1c(-c2ccc(F)cc2)cnc1SCC(=O)N1CCCCC1 | -7 | -4.3* | 11 | 1.3 | 0.2 | 0.9
O=C1c2cccc3c(O)ccc(c23)C(=O)N1Cc1ccccc1 | 23 | / | 30* | -0.19 | -10* | 0.8
Clc1ccc(-c2nnc(NC3=NCCCCC3)o2)cc1 | 30* | -5.8* | -9 | 0.3 | 0.84 | 1
COC(=O)c1c(NC(C)=O)sc2c1CCCC2 | -6 | 5.5* | -5 | 1.2 | -0.78 | 1.1
CC(=O)Nc1cccc(NC(=O)c2ccco2)c1 | 3 | -0.61 | 7 | 0.47 | -0.22 | 1
CCOC(=O)c1c(NC(=O)COC)sc2c1CCCC2 | 19 | 2.2 | -8 | 0.65 | -0.4 | 1
Cc1ccc(/C=C/c2ccc(=O)n(Cc3ccccc3Cl)n2)cc1 | 42* | / | -5 | 0.39 | -0.64 | 1.8
O=C(NCSc1ccnc(SCNC(=O)c2ccc(F)cc2)n1)c1ccc(F)cc1 | -1 | / | -6 | 0.32 | -0.14 | 1.4
O=[N+]([O-])c1ccc(N2CCN(S(=O)(=O)c3ccc(Cl)cc3)CC2)cc1NCc1cccnc1 | 11 | / | 71* | 0.18 | 0.047 | 1.2
CC1CCc2nc(NC(=O)CN3CCN(c4ccc(F)cc4)CC3)sc2C1 (stereo not drawn) | 19 | / | -8 | 2.5 | -5* | 1.8
Cc1ccc(C)c(S(=O)(=O)Nc2ccccc2C(=O)Nc2ccccc2N2CCOCC2)c1 | 14 | / | 9 | -0.69 | -4.9* | 1.7
O=C(Nc1cccc(NC(=O)c2ccc(-c3cccc(Br)c3)o2)c1)c1ccco1 | 21 | -3.4* | 9 | 1.4 | -2.9 | 1.2
O=S(=O)(N1CCCCC1)N1CCN(c2ccccc2F)CC1 | -3 | / | 15 | 0.079 | -0.82 | 0.9
C=C(C)c1cccc(C(C)(C)NC(=O)N2CCN(C/C=C/c3ccccc3)CC2)c1 | 6 | / | 2 | 2 | -3.4 | 1.2
O=C(CN1CCN(Cc2ccccc2F)C1=O)NCc1cccnc1 | 5 | -0.53 | 2 | -0.14 | 0.57 | 1
CC1CN=C(N(Cc2ccccc2)C(=O)Nc2ccccc2)S1 (stereo not drawn) | 14 | / | 20 | -0.66 | -8.4* | 1.2
CCOC(=O)c1cc(-c2ccc(OC)cc2F)nc2c1c(C)nn2CCC#N | 45* | / | -3 | -1 | -1.8 | 1.1
Cc1ccc([N+](=O)[O-])cc1NC(=O)CCSc1ccc(Cl)cc1 | 30 | / | 3 | 0.043 | -3.4 | 1.1
C[C@H](NC(=O)c1nc[nH]c1C(=O)NC1CCN(C(=O)OC(C)(C)C)CC1)C(=O)OCc1ccccc1 | / | / | / | 0.1 | 0.62 | /
Cc1sc(NC(=O)CSc2nnnn2C2CCCCC2)c(C#N)c1C | -2 | / | 0 | / | / | 1.1
CC(C(N)=O)N1C(=O)c2cccc3cccc1c23 (stereo not drawn) | 6 | / | -4 | -0.017 | 0.13 | 0.8
Cc1nnc(SCCn2c(N3CCCC(C)C3)nc3c2c(=O)n(C)c(=O)n3C)s1 (stereo not drawn) | 1 | 0.89 | 0 | -0.25 | -0.7 | 1.3
SMILES | PostGolgi ctrl | D1 allo mod | PostGolgi yeast | DAT uptake mod | Cav3 T inh | PLAP act
COc1cc2nc(N(C)C)nc(N)c2cc1OC | 1 | -4.6* | -4 | -0.6 | / | 1
CCOC(=O)n1c(=O)n(Cc2ccc(Cl)c(Cl)c2)c2ccccc21 | 66* | / | 0 | -0.11 | / | 1.2
CCN1CCc2c(C#N)c(N3CCCCC3)nc(NCc3ccccc3)c2C1 | 4 | -0.024 | 7 | 3.2 | -1.4 | 1.4
O=C(NCCc1c[nH]c2ccccc12)C(=O)NCC1OCCN1S(=O)(=O)c1ccc(F)cc1 (stereo not drawn) | / | / | / | 0.86 | -5.9* | /
Cc1ccc(-n2c(C)nc3c(cnn3-c3ccc(F)cc3)c2=O)cc1C | -4 | 0.75 | 6 | -0.29 | 1.6 | 1.2
CCOC(=O)c1nnn(-c2nonc2N)c1CN(CC)c1ccccc1 | 5 | / | -5 | -1.1 | -4.8* | 1.1
Cc1cc(NC(=O)c2cc(C3CC3)on2)no1 | / | / | / | -0.54 | 0.36 | /
Cn1nc(Oc2nc(N3CCOCC3)nc(N3CCOCC3)n2)ccc1=O | 17 | / | -7 | -0.58 | 0.44 | 1
